Bioassay records: PubChem BioAssay, National Center for Advancing Translational Sciences (NCATS)
Most compounds without a hit are left out; they make up all but 4.6% or so of the library.
D1 potentiator: potentiators of human D1 dopamine receptor. P21728. HEK293 TREx D1 cells, calcium flux, dopamine EC20 potentiation. potentiation, % at 10 µM. actives 0.036% (n = 360,000). AID 504651; in the data active means potentiation above about 30%; further: 0% is about no effect
Target sequence (P21728 whole entry, looked up): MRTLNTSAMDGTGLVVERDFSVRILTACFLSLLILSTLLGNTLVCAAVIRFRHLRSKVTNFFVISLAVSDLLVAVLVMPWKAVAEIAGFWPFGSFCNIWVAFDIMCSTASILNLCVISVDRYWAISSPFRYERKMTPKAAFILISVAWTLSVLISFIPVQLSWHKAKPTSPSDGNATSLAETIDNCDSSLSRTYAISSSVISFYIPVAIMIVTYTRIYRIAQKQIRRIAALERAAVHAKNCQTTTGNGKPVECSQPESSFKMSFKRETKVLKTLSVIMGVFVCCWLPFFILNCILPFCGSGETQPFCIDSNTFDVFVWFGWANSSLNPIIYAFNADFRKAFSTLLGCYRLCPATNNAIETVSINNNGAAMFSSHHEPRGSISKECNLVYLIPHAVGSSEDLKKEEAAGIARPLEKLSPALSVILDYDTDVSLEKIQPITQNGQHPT
D1 ag: activates the human D1 dopamine receptor; activation, % at 2 µM; P21728; HEK293 T-REx D1 cells, calcium flux, agonist mode; actives 1% (n = 360,000); further: 0% is about no effect
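Inducible HEK293 T-REx D1 cells, force-coupled to calcium signalling, were plated at 4000 cells/well with tetracycline and held overnight at 30 C. After no-wash calcium dye loading, compound-evoked calcium rise over 180 s flagged agonists.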
TRHR PAM: allosterically enhances the human TRH receptor. TRHR cells, fluo-8 calcium fluorescence, EC20 TRH enhancement. enhancement, % at 2 µM. actives 0.66% (n = 360,000); in the data active means enhancement above about 30%; further: 0% is about no effect
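TRHR-expressing cells loaded with fluo-8 calcium dye were read kinetically (ex 480/em 530) during compound addition, then stimulated with an EC20 of TRH (10 nM final). Enhancement of the Gq-mediated intracellular calcium response was scored.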
TRHR ag: TRH receptor (human) agonism; P34981; activation, % at 2 µM; actives 0.18% (n = 360,000); TRHR cells, calcium flux fluo-8, FDSS agonist mode; further: 0% is about no effect
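TRHR-expressing cells loaded with fluo-8 calcium dye; 23 nL library compound pin-transferred, kinetic FDSS fluorescence (Ex 480/Em 530) recorded about 180 s for agonist-induced calcium release, before a 10 nM TRH EC20 addition for potentiator mode.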
D1 antag: blocks dopamine activation of the human D1 receptor | P21728 | HEK293 TREx D1 cells, calcium flux, dopamine EC80; hits give low values | activity change, negative = inhibition, % at 10 µM | actives 3.2% (n = 360,000); in the data active means activity change below about -30%; further: on the % scale 0 is the no-effect control and ±100 the full control effect
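Compound effects on dopamine-evoked calcium signalling were measured in tetracycline-induced HEK293 Trex D1 cells. Dopamine at EC80 followed a 180 s compound pre-read, and fluorescence was tracked kinetically for 180 s more.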
* hit, by the source's call. Unless noted, no stated cut-off is given here; in the data, active means activation above about 30%; inactive means the rest.

`COCCNC(=O)c1c(N)n(-c2ccccc2)c2nc3ccccc3nc12` gave D1 potentiator 8.9, D1 ag 3.2, TRHR PAM 1.4, TRHR ag -0.2 and D1 antag -1.1.
`Cc1cc(F)ccc1NC(=O)Cn1c(=O)ccc2cc(S(=O)(=O)N3CCC(C)CC3)ccc21` gave D1 potentiator -1.4, D1 ag -0.5, TRHR PAM 0.6, TRHR ag 1.8 and D1 antag 10.4.
COc1ccc(/C=C/C(=O)c2ccccc2)cc1COc1ccccc1F was read as D1 potentiator 2.3, D1 ag 38.1*, TRHR PAM 4.0, TRHR ag -0.3 and D1 antag 10.0.
Screening Cc1cc(C)cc(NC(=O)Cn2nnc(C(=O)NCc3ccc4c(c3)OCO4)c2N)c1 returned D1 potentiator -6.5, D1 ag 5.0, TRHR PAM 3.8, TRHR ag 1.1 and D1 antag -31.8*.
Screening Cc1[nH]n(-c2ccccc2)c(=O)c1N=Nc1ccc(C(=O)O)cc1 returned D1 potentiator -2.4, D1 ag 1.5, TRHR PAM -3.9, TRHR ag -0.6 and D1 antag 4.8.
Screening COc1cccc(Cn2c(=O)cc(C)c3c(C)nn(C)c32)c1 returned D1 potentiator -6.7, D1 ag 15.7, TRHR PAM -5.4, TRHR ag -0.1 and D1 antag -15.7.
Screening COc1ccc(OC)c(-c2cc(C(=O)Nc3cccc(Cl)c3C)no2)c1 returned D1 potentiator 1.2, D1 ag 9.5, TRHR PAM -13.8, TRHR ag 0.6 and D1 antag -40.4*.
Screening C/C(=N\NS(=O)(=O)c1ccc([N+](=O)[O-])cc1)c1ccc2c(c1)OCO2 returned D1 potentiator 11.1, D1 ag 4.8, TRHR PAM 2.1, TRHR ag -0.7 and D1 antag -30.9*.
Screening Cc1ccc(C[C@H](C(=O)O)N2C(=O)c3ccc(C(=O)O)cc3C2=O)cc1 returned D1 potentiator 6.0, D1 ag 1.5, TRHR PAM -7.8, TRHR ag 0.5 and D1 antag 7.3.
Screening CCn1cc(C(=O)NCCN(CC(C)C)CC(C)C)c(=O)c2cc(S(=O)(=O)N(C)C3CCCCC3)ccc21 returned D1 potentiator -0.4, D1 ag 0.2, TRHR PAM 1.6, TRHR ag 0.2 and D1 antag -28.6.
`C=CCNC(=O)c1sc(-c2ccccc2)nc1C` gave D1 potentiator -5.0, D1 ag 1.0, TRHR PAM 39.3*, TRHR ag -0.5 and D1 antag -8.0.
Screening COc1ccc(Cl)cc1NC(=S)N1CCN(c2ncccn2)CC1 returned D1 potentiator 3.2, D1 ag 2.9, TRHR PAM 0.9, TRHR ag -1.8 and D1 antag 1.9.
CCc1ccccc1NC(=O)CN1C(=O)COc2ccc(S(=O)(=O)N3CCCCCC3)cc21 was read as D1 potentiator -2.1, D1 ag 3.9, TRHR PAM 1.1, TRHR ag -0.2 and D1 antag -46.1*.
CCN1C(=O)/C(=C/C=C2/SCCN2C)SC1=S was read as D1 potentiator 11.9, D1 ag 41.0*, TRHR PAM -4.0, TRHR ag 16.5 and D1 antag 23.4.
CC(=O)NCc1nc2cccnc2n1Cc1ccccc1 was read as D1 potentiator 2.1, D1 ag -0.2, TRHR PAM -1.2, TRHR ag 0.2 and D1 antag -31.9*.
`Cc1cc(C)cc(N2C(=O)CSC23C(=O)N(CC(=O)Nc2ccc(F)cc2F)c2ccccc23)c1` (stereo not drawn) gave D1 potentiator -4.0, D1 ag 3.1, TRHR PAM -8.7, TRHR ag 0.5 and D1 antag -8.4.
`CCOc1cccc(C(=O)N2CCC(c3nc4ccccc4s3)CC2)c1` gave D1 potentiator -1.6, D1 ag 0.2, TRHR PAM 4.9, TRHR ag -0.4 and D1 antag -35.7*.
Screening CCN(CC(=O)Nc1c(F)cccc1F)C(=O)CNC(=O)c1ccc2ccccc2c1 returned D1 ag 10.6, TRHR PAM 9.1, TRHR ag -0.1 and D1 antag 19.6.
For CCOC(=O)CN(C(=O)CSc1nnc(COc2ccc(OC)cc2)n1C)c1ccccc1 the results were D1 potentiator -3.3, D1 ag -1.3, TRHR PAM 3.1, TRHR ag -0.5 and D1 antag -45.7*.
Cc1ccc(CNC(=O)CCCN2C(=O)COc3ccc(C)cc32)cc1 was read as D1 potentiator -1.0, D1 ag -1.7, TRHR PAM -2.2, TRHR ag -1.1 and D1 antag 8.9.
`CCCN(C(=O)C(NC(=O)c1ccccc1)C(C)C)c1c(N)n(Cc2ccccc2)c(=O)[nH]c1=O` (stereo not drawn) gave D1 potentiator -19.6, D1 ag -0.2, TRHR PAM -3.4, TRHR ag 0.4 and D1 antag -76.6*.
For NC(=O)c1cc(S(=O)(=O)NCC2CCC(C(=O)Nc3ccc(Cl)cc3)CC2)cs1 (stereo not drawn) the results were D1 potentiator -2.9, D1 ag 7.6, TRHR PAM -5.2, TRHR ag 0.2 and D1 antag -11.1.
CCN1CCc2c(sc(-n3cccc3)c2C(C)NC(=O)Nc2cc(Cl)c(OC)cc2OC)C1 (stereo not drawn) was read as D1 potentiator -5.8, D1 ag 4.2, TRHR PAM -3.1, TRHR ag 0.7 and D1 antag -20.5.
Screening COc1cc2[nH]c(=O)n(CCC(=O)N3CCN(c4ccc(Cl)cc4)CC3)c(=O)c2cc1OC returned D1 potentiator 0.1, D1 ag 2.2, TRHR PAM 2.9, TRHR ag -0.3 and D1 antag -3.4.
For Cc1ccc(-n2c(C)cc(/C=N/NC(=O)Cn3c4ccccc4c(=O)c4ccccc43)c2C)cc1 the results were D1 potentiator 5.5, D1 ag 1.1, TRHR PAM 32.6*, TRHR ag -0.6 and D1 antag 7.3.
Screening Cn1c(=O)n(C)c2cc(NC(=O)COc3ccc(Cl)cc3)ccc21 returned D1 potentiator -6.3, D1 ag 17.9, TRHR PAM 0.4, TRHR ag -0.3 and D1 antag -32.9*.
COc1ccc(NC(=O)Cn2ncc(Cl)c(Cl)c2=O)cc1S(=O)(=O)N1CCOCC1 was read as D1 potentiator -12.1, D1 ag 0.0, TRHR PAM 0.2, TRHR ag -1.6 and D1 antag -40.4*.
Screening O=C(Nc1nc2ccccc2s1)c1cccc(S(=O)(=O)N2CCc3ccccc32)c1 returned D1 potentiator -2.2, D1 ag 4.0, TRHR PAM 10.7, TRHR ag 0.4 and D1 antag -25.4.
CN1CCN(c2ccc(NC(=O)c3cccc(OCc4ccccc4)c3)cc2)CC1 was read as D1 potentiator -8.4, D1 ag 13.7, TRHR PAM 2.6, TRHR ag -0.6 and D1 antag -63.7*.
For CC1=C(C(=O)Nc2ccccc2)C(c2cccnc2)n2nc(SCc3ccccc3Cl)nc2N1 (stereo not drawn) the results were D1 potentiator -1.2, D1 ag -0.8, TRHR PAM -3.8, TRHR ag 1.0 and D1 antag -35.2*.
